# An excerpt weighted towards active compounds, which were near 2.9% of everything screened.
# KLK7 zymogen act: activates the human kallikrein-7 zymogen; P49862; purified proKLK7, EDANS-DABCYL substrate fluorescence; 100% is mature enzyme control, 0% vehicle; activation, % at 7 µM; hit rate 0.9% among 370,000; AID 652039;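 active means activation above the mean of all tested compounds plus 3 SD, computed per campaign excluding outliers beyond control limits, cut at about 13% in these data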
# PLCb3 inh: blocks human PLC-beta3 enzyme activity; AID 720704; inhibition, % at 12.2 µM; hit rate 0.18% among 370,000; Q01970; Purified PLC-beta3, fluorogenic substrate, fluorescence; in the data active means inhibition above about 11%;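 further: 0% = median of compound wells on plate and 100% = full blocker control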
# ADAM17 inh: inhibitors of human ADAM17. P78536. inhibition, % at 6.95 µM. hit rate 0.83% among 370,000. AID 720648. recombinant ADAM17, EDANS/DABCYL FRET peptide cleavage;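 active means inhibition above the mean of compounds lying between control limits plus 3 SD, set per campaign, cut at about 8.5% in these data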;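 further: 0% = DMSO-only wells as the low control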
# PLC-gamma1 inh: blocks human PLC-gamma1 enzyme activity | P19174 | purified PLC-gamma1, fluorogenic substrate, fluorescence | inhibition, % at 12.2 µM | hit rate 0.84% among 370,000 | AID 720700; in the data active means inhibition above about 9.5%
# ADAM10 inh: ADAM10 inhibition, QFRET primary screen | O14672 | recombinant ADAM10, EDANS/DABCYL FRET peptide cleavage, 3 h | inhibition, % at 7 µM | hit rate 0.62% among 370,000 | AID 720582;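 active means inhibition above a per-campaign cutoff equal to the mean of compounds falling between control-based bounds plus 3 SD, cut at about 20% in these data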;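 further: 0% = DMSO wells while the 100% control is not disclosed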
# ADAM10 confirm: human ADAM10 inhibition, confirmation; shares compounds with ADAM10 inh; ADAM10 QFRET peptide cleavage, EDANS fluorescence; inhibition, % at 6.95 µM; hit rate 1% among 2,100; AID 743208;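 active means inhibition above about 20% chosen separately for each screening run, limit read from the data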;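 further: 0% = DMSO wells and 100% = marimastat wells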
# ADAM17 counter: counter-screen for ADAM10 exosite inhibitors: inhibitors of human ADAM17 | shares compounds with ADAM10 inh | ADAM17 QFRET peptide cleavage, EDANS fluorescence | inhibition, % at 6.95 µM | hit rate 0.5% among 2,100 | AID 743214;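 active means mean triplicate inhibition above the solvent-only control wells' mean plus 3 SD, cut at about 12% in these data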;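 further: 0% = DMSO wells and 100% = marimastat wells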
# ADAM10 ctr: ADAM10 inhibition, counter-screen for ADAM17 exosite hits; recombinant ADAM10, EDANS/DABCYL FRET peptide cleavage, 3 h; inhibition, % at 6.95 µM; hit rate 47% among 2,900; shares compounds with ADAM17 inh;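 active means mean inhibition over the triplicate runs exceeds the activity threshold set in the earlier primary screen, cut at about 20% in these data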;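 further: 0% = DMSO wells and 100% = marimastat wells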
# ADAM17 confirm: confirmation of inhibitors of human ADAM17 | recombinant ADAM17, EDANS/DABCYL QFRET peptide cleavage | hit rate 65% among 2,900 | shares compounds with ADAM17 inh | inhibition, % at 6.95 µM | AID 743257;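 active means mean inhibition across replicates above the hit cutoff set in the primary screen, cut at about 8.5% in these data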;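 further: 0% = DMSO wells and 100% = marimastat wells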
# Active calls of the source: *; / = no result given.
SMILES,KLK7 zymogen act,PLCb3 inh,ADAM17 inh,PLC-gamma1 inh,ADAM10 inh,ADAM10 confirm,ADAM17 counter,ADAM10 ctr,ADAM17 confirm
C=CCNc1nc(C(=O)OCC(=O)N(Cc2ccccc2)C(C)C)cs1,0,-6,-6,0,-12,/,/,/,/
CCc1cc(Cn2nc(-c3ccccc3)cc2C(=O)NCc2ccc(C)cc2)on1,0,-1,9.1*,0,29*,8,3,24*,13*
NC(=O)CC(NC(=O)c1ccc(Br)cc1)c1ccc(N2CCCCCC2)c([N+](=O)[O-])c1 (stereo not given),-1,7,12*,8,22*,3,1,10,5
CCOC(=O)c1c(N)sc(C(O)(C(F)(F)F)C(F)(F)F)c1-c1ccc(Cl)cc1,0,-3,11*,-2,37*,8,2,47*,24*
COc1ccc(-c2csc(NC(=O)CS(=O)(=O)c3ccccc3)n2)cc1,0,1,-3,4,-4,/,/,/,/
CC(C)Oc1ccc(CNC(=O)CC(c2ccccc2)c2cc(Cl)ccc2O)cc1 (stereo not given),0,-9,16*,4,25*,8,3,33*,16*
CCOC(=O)c1cnc(-n2nc(C)cc2C)nc1NCCc1ccccc1,-1,-5,-22,-2,-92,/,/,/,/
Cc1nc2cc(NS(=O)(=O)c3ccc(Br)cc3)ccc2n1C,0,-3,0,2,-7,/,/,/,/

# Screening results (PubChem BioAssay)
